Our source for the Inhibition values is ChEMBL document CHEMBL1157539, “Thousands of chemical starting points for antimalarial lead identification” (Nature, 2010).

A word on the Inhibition: it is the share of the control response that was lost under treatment. Read a high Inhibition as a response far below the control.

Each structure is given as a SMILES string.

Holding throughout (type): functional
In assay [1] the test system is Plasmodium falciparum. Kind of assay: GSK_TCMDC: Inhibition of Plasmodium falciparum 3D7 in whole red blood cells, using parasite LDH activity as an index of growth. Test compounds present at 2uM.
Assay [2] concerns Plasmodium falciparum. In words: GSK_TCMDC: Inhibition of Plasmodium falciparum Dd2 in whole red blood cells, using parasite LDH activity as an index of growth. Test compounds present at 2uM.
Assay [3] has as its system HepG2. Kind of assay: GSK_TCMDC: Percent inhibition of human HepG2 cell line. Test compounds present at 10uM.

For the compound `CN1CCN(Cc2cccc(-c3cc4nccc(Nc5ccc(Oc6ccccc6)cc5)c4cc3Cl)c2)CC1`, the Inhibition in assay [1] worked out at 100%; in assay [2], 96%; in assay [3], 10%.
In the same order, the values of `CCOc1cc2ncnc(Nc3ccc(OCc4ccccc4Br)c(OC)c3)c2cc1OCC.Cl` are 100%, 82% and 1%.
In the same order, the values of `COc1cc(-c2cc(-c3ccc(S(C)(=O)=O)cc3)cnc2N)ccc1O` are 97%, 97% and 37%.
Regarding `CCC1CN2CCc3c([nH]c4ccccc34)C2CC1CC1NCCc2cc(OC)c(OC)cc21.Cl` (centres undefined), the Inhibition in assay [1] is given as 100%; in assay [2], 83%; in assay [3] it was 26%.
`N=C(N)Nc1nc(-c2ccc(NCc3ccc(CNc4cccc(-c5csc(NC(=N)N)n5)c4)cc3)cc2)cs1`: the results for the Inhibition in assay [1], in assay [2] and in assay [3] were 100%, 99% and 11%, respectively.
`CCCCNC(=O)[C@H](CC1CCCCC1)NC(=O)c1ccc(O)c(-c2cccc(C(F)(F)F)c2)c1`: the Inhibition in assay [1] was 98%; in assay [2] it was 86%; in assay [3], 0%.
Consider `O=C(Nc1ccc(Cl)cc1F)NC1CCN(CCCCCNC(=O)C2CC2c2ccc(Cl)c(Cl)c2)CC1` (centres undefined), for which the Inhibition is 100% in assay [1], 27% in assay [2] and 46% in assay [3].
In the same order, the values of `CCN1CCC(N(Cc2ccc(-c3ccc(C(F)(F)F)cc3)cc2)C(=O)Cn2c(SCc3cccc(F)c3F)cc(=O)c3ccccc32)C1.O=C(O)C(O)C(O)C(=O)O` (centres undefined) are 90%, 91% and 42%.
In the same order, the values of `NS(=O)(=O)c1ccccc1Nc1nc(Nc2ccc(N3CCOCC3)cc2)nc2c1CCC2.O=CO` are 96%, 99% and 21%.
As to `Cc1ccc(NC(=O)c2ccc(N3CCN(c4ccncc4)CC3)cn2)cc1F.O=C(O)C(F)(F)F`, the Inhibition was determined as 98% in assay [1], 77% in assay [2] and 2% in assay [3].
For the compound `O=C(Nc1cccc(CN2CCCN(Cc3cccc(O)c3)CC2)c1)c1cc2ccccc2s1.O=C(O)C(F)(F)F`, the Inhibition worked out at 100% in assay [1], 75% in assay [2] and 15% in assay [3].
In the same order, the values of `O=C(Nc1ccc(N2CCCCC2)c(Cl)c1)c1ccc(Br)o1` are 94%, 94% and 0%.
In the same order, the values of `CN(C)CCCSc1ccccc1NC(=O)C=Cc1ccccc1` are 85%, 0% and 0%.
With `COC(=O)c1cccc(CNCc2ccc(-c3ccc(-c4nc5cc(C(F)(F)F)ccc5[nH]4)s3)cc2)c1.O=C(O)C(F)(F)F`, the Inhibition in assay [1] came out at 100%; in assay [2] it was 96%; in assay [3], 34%.
`O=C(NC1CCC1)C1CCN(C(c2ccc(Cl)cc2)c2ccc(Cl)cc2)CC1`: the Inhibition worked out at 95% in assay [1], 70% in assay [2] and 6% in assay [3].
`O=C(NCCc1ccc(Cl)c(Cl)c1)c1ccc(CNC(=O)c2ccc(O)c(-c3ccc(Cl)c(Cl)c3)c2)cc1`: the Inhibition in assay [1] amounted to 97%; in assay [2], 3%; in assay [3], 0%.
On to `C=C[C@H]1CN(CCCCCCC)CC[C@H]1CCNc1ccnc2ccc(OC)cc12`, for which the Inhibition in assay [1] is recorded as 95%; in assay [2] it was 81%; in assay [3], 99%.
Turning to `COc1ccc2ncc(F)c(CCN3CC(O)C(CNCc4ccc5c(c4)OCCO5)C3)c2n1.Cl` (centres undefined), the results for the Inhibition in assay [1], in assay [2] and in assay [3] were 94%, 35% and 18%, respectively.
On to `O=C(Nc1ccc([N+](=O)[O-])cc1)Nc1cc(C(F)(F)F)ccc1F`, for which the Inhibition in assay [1] was found to be 89%; in assay [2], 46%; in assay [3] it was 8%.
As for `O=C(NC1CC1)c1cnc(N2CCC(COc3cccc(F)c3)CC2)c(Cl)c1`, the Inhibition in assay [1] turned out to be 89%; in assay [2], 87%; in assay [3] it was 1%.
With `O=C(Nc1cccc(CN2CCCN(Cc3ccc(O)cc3)CC2)c1)c1cc2ccccc2o1.O=C(O)C(F)(F)F`, the Inhibition is reported as 95% in assay [1], 62% in assay [2] and 10% in assay [3].
On to `CCCCc1ccc(-c2ccc3[nH]c(C)c(Br)c(=O)c3c2)cc1`, for which the Inhibition is 97% in assay [1], 97% in assay [2] and 0% in assay [3].
On to `CCCCCn1c(Sc2ccc(C#N)c([N+](=O)[O-])c2)nnc1-c1cc(OC)cc(OC)c1`, for which the Inhibition in assay [1] is on record as 93%; in assay [2], 24%; in assay [3], 17%.
Consider `CN1CCN(c2ccnc3ccc(NC(=O)Cc4ccc(-c5ccncc5)c5ccccc45)cc23)CC1`, for which the Inhibition was 100% in assay [1], 100% in assay [2] and 32% in assay [3].
As to `CCNc1cc(C)nc(Nc2ccc(NC(=O)c3c(F)cccc3Cl)cc2)n1`, the Inhibition in assay [1] was 100%; in assay [2], 89%; in assay [3] it was 49%.
With `CN(C)C(CNC(=O)c1cc(-c2ccncc2)c(-c2ccc(NC(=O)Nc3cccc(F)c3)cc2)o1)c1ccccc1.O=C(O)C(F)(F)F` (centres undefined), the Inhibition in assay [1] turned out to be 100%; in assay [2], 99%; in assay [3], 11%.
In the case of `COc1cccc(C(=O)NCc2nnc(S)n2-c2ccc(Cl)c(Cl)c2)c1`, the Inhibition is 100% in assay [1], 100% in assay [2] and 0% in assay [3].
In the case of `Cc1c(Cl)cccc1N=C(S)NN=Cc1ccccn1`, the Inhibition in assay [1] was 99%; in assay [2], 85%; in assay [3], 58%.
